Results on 103 molecules are retold here after PubChem BioAssay AID488835 (Broad Institute, 2010).

In all, about 1,400 compounds went through this assay and about 140 (10%) were called active.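 Rule for the calls: active = Half-maximal inhibitory dose from the fit at or below ten times the top valid tested dose; inconclusive = Invalid fit, or flat curve showing 30 to 70% inhibition; inactive = the rest.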 Only a sample is shown. Measured potencies and affinities stand elsewhere.

Sequence of Lysine-specific demethylase 4C (Homo sapiens) (Q9H3R0 1-420 limits assumed): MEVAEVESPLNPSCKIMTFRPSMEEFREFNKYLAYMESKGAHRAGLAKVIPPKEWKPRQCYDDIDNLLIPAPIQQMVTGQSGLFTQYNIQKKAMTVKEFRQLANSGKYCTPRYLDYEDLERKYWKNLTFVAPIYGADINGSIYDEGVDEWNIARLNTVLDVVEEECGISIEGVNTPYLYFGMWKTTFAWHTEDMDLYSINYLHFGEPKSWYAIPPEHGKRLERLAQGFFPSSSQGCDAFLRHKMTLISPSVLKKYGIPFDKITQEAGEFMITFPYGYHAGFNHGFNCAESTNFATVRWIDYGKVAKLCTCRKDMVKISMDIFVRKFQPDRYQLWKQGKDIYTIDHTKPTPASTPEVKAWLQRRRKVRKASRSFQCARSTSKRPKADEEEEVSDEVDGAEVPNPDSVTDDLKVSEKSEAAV

This experiment has as its target Lysine-specific demethylase 4C (Homo sapiens) (UniProt Q9H3R0). As to the kind of experiment: GASC-1 (JMJD2C) histone demethylase inhibitors, dose response, biochemical, DELFIA europium, cherry-picked samples (AID 488835).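 Note: signal is the H3K9me2 demethylation product detected by a dimethyl-specific antibody.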 Conditions: GST-JMJD2C(1-420), H3K9me3 demethylation; series mostly up to 6 µM.
`Cc1ccc(-n2c3nc(=O)[nH]c(=O)c-3cc3c(C)nn(-c4ccccc4)c32)c(C)c1`: the outcome was inactive. In the case of `O=C1CC2C(=O)NCCN2C(=NC(=O)c2ccccc2)N1` (stereo not drawn) it was “inactive”; in that of `CCSc1nnc(-c2cccc(S(=O)(=O)N(CC)CC)c2)n1Cc1ccccc1`, “inactive”; in that of `Cc1ccc(-c2csc3nc(C)n(-n4c(C)ccc4C)c(=O)c23)o1`, “inactive”.

Regarding `CN(C)CCOc1ccc(-c2c(-c3ccccc3)sc3ccccc23)cc1`, the result was inactive. In the case of `Cc1nc(-c2ccc(C(=O)N3CCCC3)cc2)cs1` it was “inactive”; in that of `Fc1ccc(-c2csc(Nc3ccccn3)n2)cc1`, “inactive”; in that of `COc1ccc(OC)c(Nc2nc(-c3cccs3)cs2)c1`, “inactive”. Under `NC(=O)C1CCN(c2nc(-c3ccc4c(c3)OCCO4)cs2)CC1` stands “inactive”; under `COc1ccc(-c2n[nH]c(=S)n2C2CCCCC2)cc1`, “inactive”. In the case of `OCC1=C[C@@H](O)[C@@H]2C=CO[C@@H](O[C@@H]3O[C@H](CO)[C@@H](O)[C@H](O)[C@H]3O)[C@H]12`, the molecule was called inactive. Under `COc1ccc2[nH]c(=O)c(CN(CCCN(C)C)C(=O)Nc3ccc(F)cc3)cc2c1` stands “inactive”; under `N#Cc1ccc(OCC(=O)Nc2ccccc2NS(=O)(=O)c2cccs2)cc1`, “inactive”; under `CC(=O)C[C@@H](O)CC(=O)[C@H]1OC(=O)[C@H](C)C/C=C\Cc2ccccc21`, “inactive”. Turning to `Cc1cccc(C)c1NC1=NC(=S)N(c2ccc(C(=O)O)cc2)C12CCCCC2`, the molecule was called inactive. Under `O=C(COc1ccc(Cl)cc1)NCCCn1ccnc1` stands “inactive”. In the case of `O=C(OCCCOC(=O)c1ccc(Br)o1)c1ccc(Br)o1` it was “inactive”; in that of `CN(C)S(=O)(=O)c1ccc(N2CCCC2)c(C(=O)Nc2nc3ccc(F)cc3s2)c1`, “inactive”.

Take `COc1ccc2cc(Br)ccc2c1CC(=O)NCCCN1CCOCC1`: the molecule was called inactive. In the case of `CSCCC(NS(=O)(=O)c1ccc2ccccc2c1)C(=O)O` (stereo not drawn) it was “inactive”; in that of `Cn1c(=O)[nH]c(=O)c2[nH]c(NCCCN3CCOCC3)nc21`, “inactive”; in that of `CCOC(=O)N1CCN(c2ccc(F)cc2[N+](=O)[O-])CC1`, “inactive”. Turning to `NC(=O)CC(NC(=S)NCc1ccccc1)C(=O)O` (stereo not drawn), the outcome was inactive. Regarding `O=C(c1ccc2c(c1)OCO2)N1CCCN(C(=O)c2ccc3c(c2)OCO3)CC1`, the molecule was classed as inactive. In the case of `COc1ccc(CC(=O)Nc2ccc(/C(C)=N/NC(=O)c3cccc([N+](=O)[O-])c3)cc2)cc1` it was “inactive”; in that of `O=C(NCC(=O)N1CCCCC1)c1sc2ccccc2c1Cl`, “inactive”; in that of `c1cc2c(cc1C1CCCCC1)c1c3n2CCCNC3CCC1` (stereo not drawn), “inactive”. Regarding `COC(=O)c1cc(S(=O)(=O)NCCCN2CCCC2=O)cn1C`, the outcome was inactive.

With `O=[N+]([O-])c1ccc(N2CCN(S(=O)(=O)c3ccc(Cl)cc3)CC2)cc1NCc1cccnc1`, the call was inactive. For the molecule `C=CCNC(=O)c1ccc(S(=O)(=O)CC)c(Cl)c1Cl`, the result was inactive. In the case of `COC(=O)C1CCN(C(=O)COC(=O)COc2ccc(C#N)cc2)CC1`, the outcome was inactive. `COc1cccc(NC(=S)/C(=C(\[O-])c2ccc(C)c([N+](=O)[O-])c2)[n+]2ccccc2)c1`: the molecule was called inactive. Turning to `O=C(CSc1nnc(CNC(=O)c2cccs2)o1)c1ccccc1`, the outcome was inactive. Take `Cn1nnnc1SCC(=O)NCC(=O)c1ccccc1`: the outcome was inactive. In the case of `NCc1nc(-c2ccc(Cl)cc2)no1` it was “inactive”. Under `CCS(=O)(=O)Nc1ccc(C2=NN(C(=O)c3ccco3)C(c3ccc(C)cc3)C2)cc1` (stereo not drawn) stands “inactive”; under `CC(CN1CCCC1)OC(=O)COc1ccccc1` (stereo not drawn), “inactive”; under `COc1ccc(C(=O)NC2CC3CCCC(C2)N3Cc2ccccc2)cc1` (stereo not drawn), “inactive”.

`CCN(CC)S(=O)(=O)c1ccc(N2CCOCC2)c(NC(=O)c2ccc3c(c2)OCCO3)c1`: the result was inactive. Under `O=C(NC1CCN(S(=O)(=O)c2ccc(F)cc2)CC1)c1ccc(F)cc1` stands “inactive”; under `Oc1ccccc1N1CCN(C(=S)NCc2ccccc2)CC1`, “inactive”; under `O=C(O)CCNc1ccc2c(c1)OCCO2`, “inactive”. For the molecule `COc1ccc(S(=O)(=O)Nc2cccc3c2O[C@H](CN(C)Cc2ccc(C(=O)O)cc2)[C@@H](C)CN([C@H](C)CO)C3=O)cc1`, the result was inactive. Under `CC(C)(C)C1CCc2[nH]c3ccccc3c(=O)c2C1` (stereo not drawn) stands “inactive”; under `Cc1cc(=O)[nH]c(SCC(=O)Nc2ncc(S(=O)(=O)c3ccc([N+](=O)[O-])cc3)s2)n1`, “inactive”; under `CCn1c(=O)c(C(=O)NCCc2ccc(Cl)cc2)c(O)c2ccccc21`, “inactive”. For `CC1CCCCC12NC(=O)N(CC(=O)NCCc1ccccn1)C2=O` (stereo not drawn), the molecule was classed as inactive. In the case of `COc1ccc(NC(=O)Nc2c[nH]c(=O)[nH]c2=O)cc1OC` it was “inactive”; in that of `COc1ccc(C(=O)OCCc2sc[n+](CC(=O)c3ccccc3)c2C)cc1`, “inactive”.

For `CCOC(=O)N1CCC(c2nc3ccccc3[nH]2)CC1`, the molecule was called inactive. Under `O=C(c1cccc(C(F)(F)F)c1)N1CCCC1` stands “inactive”; under `O=C(O)c1ccc(/C=N/Nc2cccc(C(F)(F)F)c2)cc1`, “inactive”. With `Cn1c2ccccc2c(=O)c2ccc(NCCc3cccs3)cc21`, the result was inactive. In the case of `COc1cccc(C(C[N+](=O)[O-])c2c(C)[nH]n(-c3ccccc3)c2=O)c1` (stereo not drawn) it was “inactive”; in that of `CCCc1nn(C)c(C(=O)Nc2ccc(C)c(C)c2)c1Cl`, “inactive”; in that of `O=C(Nc1nc2ccccc2n1CCN1CCCC1)C1CCCCC1`, “inactive”. As to `O=C(N/N=C/c1cc([N+](=O)[O-])cc([N+](=O)[O-])c1O)/C(=C\c1cccs1)NC(=O)c1ccccc1`, the outcome was inactive. On to `Cc1ccc(/C=N\NC(=O)c2cc([N+](=O)[O-])cc([N+](=O)[O-])c2)o1`, for which the molecule was classed as inactive.

Take `CC(C)c1ccc(NC2CCCN(C(=O)CCN3CCCCC3=O)C2)cc1` (stereo not drawn): the molecule was classed as inactive. In the case of `c1ccc(-c2csc(-n3cccn3)n2)cc1`, the molecule was called inactive. Under `CCOC(=O)c1sc(=S)n(-c2ccc(Cl)cc2)c1SC` stands “inactive”; under `O=C(Nc1nnc(-c2cc(Cl)ccc2Cl)o1)c1ccco1`, “inactive”; under `O=C(Oc1ccc(N2C(=O)CCC2=O)cc1)c1ccccc1`, “inactive”. In the case of `COc1ccc(OC)c(C2=NOC(C(=O)NCCN3CCOCC3)C2)c1` (stereo not drawn) it was “inactive”; in that of `CCOC(=O)[C@H]1[C@H]2COc3ccc(OC)cc3[C@@H]2N2C(=O)c3cc(C)ccc3NC(=O)[C@@]12C`, “inactive”; in that of `Cc1cc2ccccn2c1C(=O)c1ccncc1`, “inactive”.

Consider `O=C1CC(CSc2ccc(Cl)cc2)=NN1`, for which the call was inactive. As for `CCN(Cc1cc2cc(OC)ccc2[nH]c1=O)C(=O)c1ccncc1`, the call was inactive.

Turning to `Cc1ccccc1NC(=S)c1nc2ccccc2[nH]1`, the result was inactive. In the case of `O=[N+]([O-])c1ccc(/C=[N+](\[O-])[C@@H]2CCCC[C@@H]2/[N+]([O-])=C/c2ccc([N+](=O)[O-])o2)o1` it was “inactive”; in that of `Cc1cccc(C2=N/C(=C\c3cccnc3)C(=O)O2)c1`, “inactive”; in that of `Cc1cccc(NC(=O)/C(=C\c2ccc([N+](=O)[O-])o2)NC(=O)c2ccc(Cl)cc2)c1`, “inactive”. Under `Cc1cccc(N2C(=O)C3C4C=CC(C4)C3C2=O)c1` (stereo not drawn) stands “inactive”; under `COc1cccc(C2c3[nH]c4ccccc4c3CCN2CCCn2cccn2)c1` (stereo not drawn), “inactive”; under `N#CCCCCN1c2cccc3cccc(c23)S1(=O)=O`, “inactive”. Take `O=C(Cn1cnc2c(OCc3ccccc3)ncnc21)NCCN1CCOCC1`: the call was inactive.

For `CN1CCN(c2ccc([N+](=O)[O-])cc2C(=O)N2CCOCC2)CC1`, the outcome was inactive.

On to `Cc1c(C(=O)N2CCC3(CC2)CC(=O)c2ccccc2O3)cccc1[N+](=O)[O-]`, for which the call was inactive. With `COc1ccc(OC)c(N(CC(=O)NCc2ccncc2)S(C)(=O)=O)c1`, the result was inactive. Regarding `COc1ccc(-c2cc(C(F)(F)F)n3nc(C(=O)NCCCN4CCOCC4)cc3n2)cc1`, the outcome was inactive.

`Cc1[nH]c2ccccc2c1-c1ccc(Cl)nn1`: the result was inactive. In the case of `COC(=O)c1sc(S(=O)(=O)NCc2ccccc2)c(C(=O)OC)c1C`, the result was inactive.

`COC(=O)c1ccc(CSc2nnc(N)s2)o1`: the result was inactive. For `COc1ccc(NC(=O)N(C)C[C@H]2Oc3c(NC(=O)Nc4ccccc4)cccc3C(=O)N([C@H](C)CO)C[C@@H]2C)cc1`, the outcome was inactive.

As for `COC(=O)C(Cc1ccccc1)NC(=O)COc1ccc(C(C)(C)C)cc1` (stereo not drawn), the molecule was classed as inactive. Consider `COc1cc2cnncc2cc1OC`, for which the outcome was inactive. Under `C/C(CC(=O)Nc1cccc(Cl)c1Cl)=N\NC(=O)c1ccccc1N` stands “inactive”.

As to `CC(C)(O)[C@H](O)Cc1cc2ccc(=O)oc2cc1O[C@@H]1O[C@H](CO)[C@@H](O)[C@H](O)[C@H]1O`, the molecule was called inactive. With `CC1(C)CC[C@]2(CO)CC[C@]3(C)C(=CCC4[C@@]5(C)CC[C@H](O)[C@@](C)(CO)C5CC[C@]43C)[C@@H]2C1` (stereo partly drawn), the molecule was called inactive. Under `CCN(C[C@H]1N[C@@](C)(C(=O)OC)[C@H]2C(=O)N(C)C(=O)[C@@H]12)C(=O)Nc1ccc(OC)cc1` stands “inactive”; under `COc1ccc(/C=N/NC(=O)c2cc(C)on2)c2ccccc12`, “inactive”; under `O=C(NCC1CCCO1)c1ccc2c(=O)n(Cc3cccc(Br)c3)c(=S)[nH]c2c1` (stereo not drawn), “inactive”.

For the molecule `Cc1csc(NC(=O)CSc2nnc(-c3ccncc3)n2C)n1`, the result was inactive. Under `CCn1c(SCC(=O)Nc2nc(C)cs2)nnc1-c1ccncc1` stands “inactive”. In the case of `CCCn1c2ccccc2c2nnc(SCC(=O)Nc3c(C)n(C)n(-c4ccccc4)c3=O)nc21` it was “inactive”; in that of `C[C@H](CO)N1C[C@H](C)[C@@H](CN(C)S(=O)(=O)c2ccccc2)Oc2ccc(NS(=O)(=O)c3ccc(F)cc3)cc2C1=O`, “inactive”. For `O=C(COC(=O)Cc1ccccc1F)Nc1ccc(SC(F)F)cc1`, the outcome was inactive.

In the case of `CC(=O)N=c1sccn1CC(=O)c1ccc([N+](=O)[O-])cc1`, the molecule was classed as inactive.

On to `COc1ccc(CNC(=O)CSc2nnnn2Cc2ccccc2)cc1`, for which the result was inactive. Under `CCNc1oc(-c2cccc3ccccc23)nc1C#N` stands “inactive”; under `COc1ccccc1-c1nc(C#N)c(NCc2ccc(F)cc2)o1`, “inactive”; under `O=c1c2ccccc2c(C=NCCCN2CCOCC2)c(O)n1Cc1ccccc1`, “inactive”. Take `CC(C)NC(=O)N(C)C[C@H]1Oc2ccc(NC(=O)C3CC3)cc2C(=O)N([C@H](C)CO)C[C@@H]1C`: the result was inactive.
